INHIBITION data for 109 compounds are collected here from ChEMBL document CHEMBL4513216, “Probing the Open Global Health Chemical Diversity Library for Multistage-Active Starting Points for Next-Generation Antimalarials” (ACS Infect Dis, 2020).

The whole screen tested about 69,000 compounds, of which about 8,600 (12%) showed an effect of 50% or more. Many of the other results were omitted from the sample, so strong results are more common in it than they were.

This assay has as its system Plasmodium berghei. As to the kind of experiment: Screen against P. berghei liver stage (PbLuc), transformed with Luciferase, at 10uM. The assay is classed as functional, HepG2. The following applies: tested at 10 uM.
On to `COCc1nc(C(=O)NS(=O)(=O)c2cc(Br)ccc2C)cs1`, for which the INHIBITION worked out at 8.55%.
In the case of `Cc1c[nH]c(C2COCCN2C(=O)CCc2c(C)n[nH]c2C)n1` (centres undefined) it was -3.65%.
For `c1cnc(-c2nc(CN3CCN(CC4CC4)CC3)cs2)nc1`, the INHIBITION is reported as 77.85%.
The value for `Cn1ccnc1CC1CCCN(C(=O)Cc2ccccc2)C1` (centres undefined) was 21.9%; that for `Cc1cc(CN(C)C(C(=O)O)c2ccc(C(C)(C)C)cc2)on1` (centres undefined) was 58.4%.
The value for `CC(O)(CCc1ccccc1)CNC(=O)c1ccc(F)cc1` (centres undefined) was 26.8%; that for `Cc1cccc(C(=O)N2CCCn3c(CN4CCCCC4)nnc3C2)c1` was 25.2%; that for `CN(Cc1cccnc1)Cc1cn2c(n1)CN(C1CCOC1)CC2` (centres undefined) was 28.3%.
The value for `Cc1nnc(N2C[C@@H](Oc3ccccn3)[C@H]3OCCC[C@H]32)s1` was -23.8%.
Consider `O=C(NCCOc1ccc(C(F)(F)F)cn1)c1ccoc1`, for which the INHIBITION amounted to 57.5%.
The value for `CSCc1noc(CNC(=O)C2CCN(C(=O)C3CC3)CC2)n1` was 23%; that for `O=C(NCc1ccco1)c1[nH]nc2c1CS(=O)(=O)CC2` was 48.2%; that for `CC(C)NC(=O)N(C)C1CCN(c2ccccc2Cl)C1=O` (centres undefined) was -6.61%.
In the case of `CC(C)c1nnc2n1CC(CNCc1ccc3c(c1)OCCO3)CC2` (centres undefined) it was 17%; in that of `CCc1cc(C(=O)N[C@H]2CN(CCS(C)(=O)=O)C[C@@H]2C2CC2)[nH]n1`, 55%; in that of `CCc1nnc(NC(=O)CCN2CC=C(c3cnn(C)c3)CC2)s1`, 60.2%.
The value for `Cc1cc(CN(CCCO)c2ccccc2)on1` was 56.5%.
Regarding `COc1nc2c(cc1C(=O)N1CCCCC1c1ccccn1)CCC2` (centres undefined), the INHIBITION was -34.4%.
`Cc1ccc(C(=O)NCC(C)Cn2ccnc2C)c(=O)[nH]1` (centres undefined): the INHIBITION came to 55.5%.
In the case of `Cc1cc(C)n(CC(=O)N2CCCC2c2cc3cccnc3[nH]2)n1` (centres undefined) it was 9.05%.
The value for `OC(COc1ccccc1)CN1CCN(c2nccs2)CC1` (centres undefined) was 27.7%; that for `CO[C@@H]1CCN(Cc2cnn(C)c2)[C@@H]2CN(Cc3cccnc3)C[C@@H]21` was 5.96%.
In the case of `O=C(c1ccccc1F)N1CCOC(c2nc(-c3ncccn3)no2)C1` (centres undefined) it was 18.9%; in that of `COCCC(=O)N1CCN(CC2CC2)c2ccccc21`, 14.9%; in that of `CCCc1nc(N[C@H]2COC[C@@H]2N2CCCCC2)c2cnn(C)c2n1`, -19.8%.
For the compound `CC(C)c1nccn1-c1nccnc1C1CCCN1Cc1ccccc1` (centres undefined), the INHIBITION is 28.5%.
In the case of `Cc1noc(C)c1CN(Cc1cccs1)C1CCS(=O)(=O)C1` (centres undefined) it was 36.1%; in that of `CCc1nc2n(n1)CC(NCc1nc3ccccc3o1)CC2` (centres undefined), 11.9%.
In the case of `Cc1c(C(=O)O)sc2nc(C(F)(F)F)ccc12` it was -11.9%; in that of `CC(NCCCN1CCCC1=O)c1ccc(F)cc1N(C)C` (centres undefined), -2.75%; in that of `COc1cc2cc3c(nc2cc1OC)OCCN(Cc1cccs1)C3`, -3.94%.
Regarding `Cc1cc(N(C)Cc2ncc[nH]2)nc(-c2ccccc2)n1`, the INHIBITION was 59.8%.
In the case of `CS(=O)(=O)N[C@@H]1CCO[C@]2(CCN(C(=O)C3=CCCC3)C2)C1` it was 21%.
`CN1CCN(CC(NCc2ccc(F)c(F)c2)c2ccccc2)CC1` (centres undefined): the INHIBITION is 8.31%.
In the case of `CCOc1ccc(C(=O)N(Cc2cnn(C)c2)C(C)C)cc1OCC` it was 27.8%; in that of `CCCc1nc(Cn2c(=O)n(C)c3ccccc32)no1`, 29.4%.
In the case of `COCCCN(Cc1ccccn1)Cc1ccnn1C1CCCCO1` (centres undefined) it was 34.1%; in that of `Cc1cc(C(=O)NS(=O)(=O)Cc2ccon2)c(C)o1`, 44.2%; in that of `Cc1cccc2c(CCNC(=O)NCC[S+](C)[O-])c[nH]c12` (centres undefined), 26.4%.
Turning to `Cc1ccc(S(=O)(=O)NC(=O)COc2cccc(C(N)=O)c2)s1`, the INHIBITION was 11.2%.
Consider `COc1cc(S(=O)(=O)N2CCc3cc(Br)ccc32)cc(C(=O)O)c1OC`, for which the INHIBITION was found to be 62.6%.
The value for `Cc1nn(C)cc1Cn1c(=O)c(C)nc2ccccc21` was -11.4%; that for `CCOCCCn1c(NC(=O)c2scnc2C)nc2ccccc21` was 69.8%; that for `CN(Cc1nccn1CC(F)(F)F)C(=O)c1cccc(C#N)c1` was 41.1%.
The value for `CC1CCCCN1c1nc2c(c(=O)[nH]1)CCN(Cc1ccccn1)C2` (centres undefined) was 36.7%; that for `c1cc(-c2nc3c(c(NCCc4c[nH]cn4)n2)CCNCC3)ccn1` was 5.41%.
In the case of `CC(NC(=O)CCS(=O)(=O)C1CCCC1)c1nc(-c2ccccc2)c[nH]1` (centres undefined) it was 4.81%.
Consider `Cn1cnnc1S(=O)(=O)C1CCN(S(=O)(=O)c2ccccc2F)CC1`, for which the INHIBITION turned out to be 15.7%.
The value for `Cc1nn(-c2ccccc2)c(C)c1-c1ccnc(N2CCCOCC2)n1` was -54.3%; that for `Cc1nc(-c2ccccc2)ccc1C(=O)N1CCN(CCO)CC1` was 71.2%.
In the case of `Cc1noc(C)c1CN(C)C(=O)NC1CCOCC1` it was 22.95%; in that of `CNC(=O)C1(C)CCCN1Cc1cnn(C)c1C` (centres undefined), 37.8%; in that of `O=C(NCCc1ccc(I)s1)N1CCC1`, -7.31%.
The value for `Cn1c(C2CCCN2C(=O)c2cn(CCN)nn2)nc2ccccc21` (centres undefined) was 28%.
For `COC(=O)C(C)(C)NC(=O)c1cnc(C(C)(C)C)s1`, the INHIBITION is given as 25.1%.
In the case of `Cc1cc(CN2CCc3nn(C(C)C)c(=O)cc3C2)no1` it was 35.1%; in that of `CN(Cc1n[nH]c2c1CCC2)C(=O)CCc1cc2n(n1)CCCNC2`, 0.72%.
In the case of `CCN1CCC(N2CCN(C)C3(CCC(=O)N(CCOC)CC3)C2)CC1` (centres undefined) it was 7.92%.
In the case of `CCCN1CCCn2c(nc(CNC(=O)N3CCCC3)cc2=O)C1` it was 49.1%; in that of `COc1ccc(CN2CC[C@@H]3CN(S(C)(=O)=O)CCO[C@@H]3C2)cc1`, -0.804%.
With `Cn1c2c(c(=O)n1C)CN(S(=O)(=O)c1cccs1)CCC2`, the INHIBITION came to 18.7%.
The value for `N#Cc1cccnc1N1CCCN(C(=O)CCn2cncn2)CC1` was 14.1%.
In the case of `COc1ccc(OC)c(C(C(=O)O)N2CCSCC2)c1` (centres undefined) it was 17%; in that of `CCCc1ncc(CNC2(c3ccc(Cl)cc3)CC2)cn1`, 44.8%; in that of `Cc1cccc(N2CCN(CCC(=O)NCc3nnc[nH]3)CC2)c1`, -10.6%.
The value for `C1CC(c2noc(C3CC3)n2)N(Cc2nnc(C3CC3)o2)C1` (centres undefined) was 15.75%; that for `Cc1cc(OCC(N)=O)ccc1NC(=O)C(C)Cc1ccccc1F` (centres undefined) was 39.6%; that for `Cc1cccc(C(=O)N2C[C@@H](C)[C@@]3(CCN(c4ccsc4)C3=O)C2)n1` was 19.4%.
As for `CC1(C(=O)N2CCSCC2)CNCCO1` (centres undefined), the INHIBITION is on record as 34.825%.
The value for `CCn1cnnc1CNC(=O)c1ccc(Br)cc1F` was 56.5%; that for `Cc1cc(C)n(C2=NC(NCCC(C)C)c3c(sc4c3CCCC4)N2)n1` (centres undefined) was 90.5%; that for `C[C@@H](NC(=O)c1cccs1)c1onc(-c2cccnc2)c1C(=O)O` was -20.8%.
In the case of `Cc1cc(C)nc(N2CCC(CNC(=O)c3cnccn3)CC2)n1` it was -51.4%; in that of `NC(=O)C1CCN(C(=O)NC2CCc3cc(Cl)ccc32)CC1` (centres undefined), 18.4%; in that of `Cc1nc(C)c(C(=O)N2CCCC(n3ccnc3C)C2)s1` (centres undefined), 21.7%.
The value for `Cc1cccc(=O)n1CCC(=O)N1CC[C@@](O)(C2CCC2)[C@H](C)C1` was 47.6%.
On to `Cc1ncc(CN2CCc3c(nc(-c4ccccn4)[nH]c3=O)C2)n1C`, for which the INHIBITION worked out at 31.6%.
The value for `O=C(C[C@@H]1COC[C@H]2CN(Cc3cccnc3)C[C@@H]12)N1CCCC1` was -11.6%; that for `N#Cc1ncn(Cc2c(F)cccc2Cl)n1` was 64.4%; that for `CCC1(O)CCCN(c2nc(C(C)(C)C)nc3c2cnn3C)C1` (centres undefined) was 48%.
The value for `CC(C)CC(=O)N1CC(=O)c2sc(Nc3ccc(F)cc3)nc2C1` was 51.5%.
On to `Cc1noc(C)c1CCC(=O)N1CCCN(CC(N)=O)CC1`, for which the INHIBITION was 37.95%.
In the case of `CN(C)Cc1nc(C2(NC(=O)Nc3ccccc3)CCCC2)no1` it was -20.1%.
The value for `COc1cc(S(=O)(=O)N2CCc3ccccc32)cc(C(=O)O)c1OC` was 48.2%; that for `CC(NC(=O)Cn1ccc(=O)n(C)c1=O)c1ccccc1F` (centres undefined) was -27.8%; that for `Cc1ccc(F)c2c1N(C(=O)c1cn(CC(=O)N(C)C)nn1)CCC2` was -9.21%.
In the case of `CCN1C[C@@H]2CN(c3cc(OC)ncn3)CCC[C@]2(C(=O)O)C1` it was 47.5%.
In the case of `Cc1ccc(-n2cc(CN3CCOCC3)c(-c3cccc(C)c3)n2)cc1`, the INHIBITION turned out to be 56.1%.
The value for `CC(C)OCc1ncn2c1CN(Cc1cnn(C)c1)CCC2` was -7.24%; that for `CCN1CC2(CC1=O)CN(C(=O)C(C)C)CCN(S(=O)(=O)CC)C2` (centres undefined) was 52.3%; that for `COCCN1CC[C@H](OC)[C@@H]1Cc1ccccc1` was 10%.
For the compound `O=C1CSCN1CC(=O)N1CCCC1c1nc2ccccc2s1` (centres undefined), the INHIBITION is given as 32.3%.
Consider `CC(C)n1c(=O)c2sccc2n(CC(=O)Nc2ccccc2)c1=O`, for which the INHIBITION worked out at 52.4%.
In the case of `CN1CCC(Oc2ccc(NC(=O)c3cccc(Cl)c3)cc2)CC1` it was 65.1%; in that of `Cc1ccc2c(n1)N(CCn1cccn1)CCN(CC1CC1)C2`, -6.3%.
In the case of `CCc1nnc(CN2CCC3(CC2)Nc2ccccc2NC3=O)o1` it was 18.2%.
For the compound `c1cc2c(cc1CN1CC[C@H]3[C@H]1CCN3CC1CC1)OCO2`, the INHIBITION worked out at 6.27%.
In the case of `COC(=O)N1CCC(Oc2ccc(C(=O)NCCN(C)C)cc2Cl)CC1` it was -56.4%; in that of `Cc1ccoc1C(=O)N1C[C@H]2CCC[C@@]2(COCc2ccncc2)C1`, 41.8%.
The value for `COCCN(Cc1sccc1C)Cc1nccn1CCOC` was 16.9%; that for `COCCN1CCCC(CCCc2ccccn2)(C(N)=O)C1` (centres undefined) was -58.7%; that for `CN(C)C(=O)C1(CCCc2ccccn2)CCN1Cc1nccn1C` (centres undefined) was 5.34%.
In the case of `CSCC[C@H](N)C(=O)N1CC(Oc2ccccc2C)C1` it was -13.5%; in that of `COCCCC(=O)Nc1cc(Cl)c(Cl)cn1`, 79.8%.
For `CCOc1ccccc1CC(=O)N1C[C@@H](C(=O)O)[C@H](c2ccncc2)C1`, the INHIBITION is -5.32%.
The value for `Cc1cccc(NCc2nc(C)ccc2O)c1` was 24.8%.
With `CCS(=O)(=O)N1Cc2ncn(CC3CC3)c2C(COCC2CC2)C1` (centres undefined), the INHIBITION is 9.51%.
Consider `Cc1ccc(NC(=O)[C@H]2C[C@H](C(=O)O)CN(CC(C)C)C2)cn1`, for which the INHIBITION is given as 11.2%.
The value for `Cc1cc(C)c(S(N)(=O)=O)cc1C(=O)NCC1Cc2ccccc2O1` (centres undefined) was -9.82%.
